The record followed here is PubChem BioAssay.

Records with an inconclusive call do not appear. The source made the active and inactive calls. Cut-off read from the data, not from the text of the source, unless noted: active = response above about 15%; inactive = the rest.

Experiment [1] in a line: rapamycin-like changes in RPL19A-GFP expression – cell-based, S. cerevisiae, multiplex flow cytometry, primary screen (AID 1862; in the data active = percent of DMSO control GFP below about 86%;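 note: lower values mimic rapamycin by blocking the RPL19A rise seen in DMSO cells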). The note with it: S. cerevisiae RPL19A-GFP strain, flow cytometry fluorescence, 3 h; at 10 µM; stronger effect = lower value. (In general: Flow cytometry measures light scatter and fluorescence of single cells or particles in a stream.)
Experiment [2] can be described thus: TOR pathway GLN3 branch reporter MEP2-GFP changes – S. cerevisiae, multiplex flow cytometry, primary screen (AID 1867;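 active = GFP response, as percent of the DMSO control, above the screen-wide mean plus 3 SD, about 139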;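 note: median GFP channel fluorescence of barcode-gated MEP2-GFP cells measured by flow cytometry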). As to conditions: S. cerevisiae MEP2-GFP strain, 3 h, at 10 µM, stronger effect = higher value, 100% means same as DMSO wells.
The nature of experiment [3]: TOR pathway RTG branch CIT2 reporter changes – S. cerevisiae, GFP fusion, multiplex flow cytometry, primary screen (AID 1870;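 active = percent response above a set limit, the screen-wide mean plus 3 SD, cut at about 130% in these data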;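 note: barcoded CIT2-GFP strain pooled with four other GFP strains with rapamycin as positive control; median GFP fluorescence per well over plate mean of DMSO wells so 100% = DMSO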). The note with it: S. cerevisiae CIT2-GFP expression, 3 h, at 10 µM, stronger effect = higher value.
A short description of experiment [4]: TOR pathway LAP4-GFP level changes – S. cerevisiae, multiplex flow cytometry, primary screen (AID 1873;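 active = GFP signal, as percent of the solvent control, above the screen mean plus 3 SD, about 149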). As to conditions: S. cerevisiae LAP4-GFP expression, 3 h, at 10 µM, stronger effect = higher value.
Experiment [5] can be described thus: yeast AGP1-GFP level changes, GLN3 branch – cell-based, multiplex flow cytometry, S. cerevisiae, primary screen (AID 1887;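 active = GFP signal above the screen-wide mean plus 3 SD, that is over about 124.5% of the solvent control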;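 note: AGP1-GFP fusion strain of S. cerevisiae within a five-strain barcoded multiplex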). As to conditions: 3 h, at 10 µM, stronger effect = higher value.
Experiment [6] can be described thus: reduced mouse 2C T cell binding to pMHC/ICAM-1 vesicles – MLPCN validation set, flow cytometry, LFA-1/ICAM-1 modulator project, pilot screen (AID 2523;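 active = response below a set limit, under 55% cells CD8-positive and vesicle-bound, and CD8 cells' 90th-percentile brightness under 279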;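 for vesicle binding response: mean PE anti-B7-1 fluorescence of CD8+ cells relative to row control; 100% = QL9-loaded vesicles with DMSO vehicle in the same plate row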). As to conditions: 2C mouse CD8+ T cells, at 7 µM, stronger effect = lower value; double positive events: measured here: CD8+/vesicle+ event percentage.
In experiment [7] the target is Integrin beta-1 (Homo sapiens) + Integrin alpha-4 (Homo sapiens) (UniProt P13612+P05556). Briefly: alpha4beta1 integrin LIBS antibody binding reduction – U937 cells, HUTS-21 mAb, flow cytometry, validation set, VLA-4 allosteric modulator project, pilot screen (AID 2674;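 active = inhibition above 50%, about 3 SD of the validation set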;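 note: antibody binding induced by the VLA-4 ligand LDV present at three times its Kd; 0% = LDV ligand with antibody and no compound and 100% = antibody without LDV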). As to conditions: HUTS-21 LIBS mAb binding, at 6.7 µM, stronger effect = higher value, binding induced by LDV ligand.
Chain of Integrin beta-1 (Homo sapiens) + Integrin alpha-4 (Homo sapiens) (P05556 whole entry, looked up): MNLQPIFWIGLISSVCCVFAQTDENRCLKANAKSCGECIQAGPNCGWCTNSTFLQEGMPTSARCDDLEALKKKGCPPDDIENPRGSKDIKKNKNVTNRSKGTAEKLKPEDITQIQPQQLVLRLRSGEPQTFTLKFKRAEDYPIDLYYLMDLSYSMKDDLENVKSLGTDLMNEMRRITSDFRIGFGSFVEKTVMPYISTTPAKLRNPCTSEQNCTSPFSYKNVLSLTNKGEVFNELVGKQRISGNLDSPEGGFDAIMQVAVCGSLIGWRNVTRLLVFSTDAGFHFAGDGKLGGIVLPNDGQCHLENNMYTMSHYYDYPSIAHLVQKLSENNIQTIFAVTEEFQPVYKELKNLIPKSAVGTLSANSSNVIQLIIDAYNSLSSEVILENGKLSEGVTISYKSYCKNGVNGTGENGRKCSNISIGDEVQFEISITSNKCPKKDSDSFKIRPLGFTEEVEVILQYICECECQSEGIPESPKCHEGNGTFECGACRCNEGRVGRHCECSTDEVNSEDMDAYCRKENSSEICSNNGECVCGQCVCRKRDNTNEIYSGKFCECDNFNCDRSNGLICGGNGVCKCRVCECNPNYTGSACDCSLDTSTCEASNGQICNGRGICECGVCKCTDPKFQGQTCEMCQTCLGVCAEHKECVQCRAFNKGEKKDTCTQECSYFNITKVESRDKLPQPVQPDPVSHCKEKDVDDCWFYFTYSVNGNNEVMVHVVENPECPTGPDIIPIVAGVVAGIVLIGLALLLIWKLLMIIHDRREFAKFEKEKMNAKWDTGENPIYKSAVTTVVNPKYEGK
Chain of Integrin beta-1 (Homo sapiens) + Integrin alpha-4 (Homo sapiens) (P13612 whole entry, looked up): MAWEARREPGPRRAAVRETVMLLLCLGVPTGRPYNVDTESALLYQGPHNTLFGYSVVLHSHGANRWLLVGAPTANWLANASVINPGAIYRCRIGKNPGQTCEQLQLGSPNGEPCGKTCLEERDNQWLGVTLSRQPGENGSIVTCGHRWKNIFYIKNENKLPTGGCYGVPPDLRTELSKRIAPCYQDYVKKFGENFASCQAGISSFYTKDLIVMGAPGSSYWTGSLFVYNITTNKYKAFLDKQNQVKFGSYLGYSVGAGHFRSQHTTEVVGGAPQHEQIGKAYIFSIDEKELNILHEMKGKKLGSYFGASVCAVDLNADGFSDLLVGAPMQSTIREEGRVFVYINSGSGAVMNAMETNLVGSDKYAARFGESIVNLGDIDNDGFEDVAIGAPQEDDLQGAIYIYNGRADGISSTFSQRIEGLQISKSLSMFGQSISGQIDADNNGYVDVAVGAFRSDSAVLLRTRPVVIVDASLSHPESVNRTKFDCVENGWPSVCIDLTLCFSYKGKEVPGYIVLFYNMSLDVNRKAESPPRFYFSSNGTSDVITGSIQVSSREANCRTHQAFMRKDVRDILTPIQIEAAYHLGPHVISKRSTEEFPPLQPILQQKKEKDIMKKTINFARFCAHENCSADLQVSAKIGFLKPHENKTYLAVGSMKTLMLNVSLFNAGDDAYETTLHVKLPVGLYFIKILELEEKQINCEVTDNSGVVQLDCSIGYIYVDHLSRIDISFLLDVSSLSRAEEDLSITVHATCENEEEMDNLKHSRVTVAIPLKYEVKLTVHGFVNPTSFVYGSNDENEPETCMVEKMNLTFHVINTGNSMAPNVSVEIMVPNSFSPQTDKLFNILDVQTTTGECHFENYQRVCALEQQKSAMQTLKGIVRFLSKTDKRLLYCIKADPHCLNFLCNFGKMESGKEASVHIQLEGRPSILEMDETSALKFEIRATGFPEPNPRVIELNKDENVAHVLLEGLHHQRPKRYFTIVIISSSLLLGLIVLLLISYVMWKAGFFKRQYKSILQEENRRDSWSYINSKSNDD

Experiment [8] is described as follows: calorie-restriction mimetic ROS inhibitors, yeast – validation compound set, pilot screen (AID 2706;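 active = superoxide response below 65% of plate, a cut near 3 SD across the whole screen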;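 note: yeast exposed to compound for one week at 30 degrees C before staining; 100% = mean of all compound wells on the same plate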). As to conditions: S. cerevisiae aging, superoxide DHE fluorescence; at 10 µM; stronger effect = lower value.
Experiment [9] addresses Beta-adrenergic receptor kinase 1 (Homo sapiens) (UniProt P25098). The experiment is described as follows: GRK2 binders displacing RNA aptamer, biochemical, validation, human GRK2, bead flow cytometry (AID 488806;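 active = aptamer binding inhibition above 30%, about 3 SD of noise from non-fluorescent compounds; inactive = inhibition at or below 30%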). The note with it: bead-bound GRK2, FAM-aptamer displacement, at 10 µM, stronger effect = higher value.
The target of experiment [10] is Beta-2 adrenergic receptor (Homo sapiens) (UniProt P07550). Briefly: agonist-induced loss of surface beta2AR – cell-based, FAP fluorogen, flow cytometry, validation set, pilot screen (AID 504459;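 active = percent response above 42, roughly 3 SD of non-fluorescent test compounds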;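 note: agonist-driven loss of surface beta2AR via internalization measured by FAP dye flow cytometry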). The note with it: Am2.2-beta2AR cells, at 10 µM, stronger effect = higher value.
Chain of Beta-2 adrenergic receptor (Homo sapiens) (P07550 whole entry, looked up): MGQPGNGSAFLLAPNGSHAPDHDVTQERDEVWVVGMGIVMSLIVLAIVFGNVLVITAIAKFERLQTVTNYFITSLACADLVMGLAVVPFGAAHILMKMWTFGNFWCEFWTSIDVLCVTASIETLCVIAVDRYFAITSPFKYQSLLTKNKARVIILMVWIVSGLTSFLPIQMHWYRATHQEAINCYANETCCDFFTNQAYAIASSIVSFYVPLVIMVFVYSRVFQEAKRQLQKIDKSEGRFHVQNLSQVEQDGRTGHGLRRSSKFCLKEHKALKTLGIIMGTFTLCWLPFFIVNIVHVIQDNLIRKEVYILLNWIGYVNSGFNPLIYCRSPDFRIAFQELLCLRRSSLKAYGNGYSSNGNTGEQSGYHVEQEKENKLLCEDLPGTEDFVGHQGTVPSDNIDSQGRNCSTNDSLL
The target of experiment [11] is AP-2 complex subunit beta (Homo sapiens) (UniProt P63010). The experiment is described as follows: beta-arrestin/AP2 interaction blockers – biochemical, validation set, GST-AP2 beads, flow cytometry, pilot screen (AID 504541;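 active = inhibition above 54%, about 3 SD of non-fluorescent compounds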;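 note: AP2 carries R879A mutation and is captured from E. coli lysate; bead-bound FITC arrestin peptide fluorescence measuring arrestin peptide binding to AP2; 0% = DMSO wells and 100% = excess unlabeled arrestin peptide control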). As to conditions: FITC arrestin peptide, at 10 µM, stronger effect = higher value, AP2 beta2 appendage fragment, R879A mutant.
Chain of AP-2 complex subunit beta (Homo sapiens) (P63010 whole entry, looked up, the tested form may be a part, one chain of several): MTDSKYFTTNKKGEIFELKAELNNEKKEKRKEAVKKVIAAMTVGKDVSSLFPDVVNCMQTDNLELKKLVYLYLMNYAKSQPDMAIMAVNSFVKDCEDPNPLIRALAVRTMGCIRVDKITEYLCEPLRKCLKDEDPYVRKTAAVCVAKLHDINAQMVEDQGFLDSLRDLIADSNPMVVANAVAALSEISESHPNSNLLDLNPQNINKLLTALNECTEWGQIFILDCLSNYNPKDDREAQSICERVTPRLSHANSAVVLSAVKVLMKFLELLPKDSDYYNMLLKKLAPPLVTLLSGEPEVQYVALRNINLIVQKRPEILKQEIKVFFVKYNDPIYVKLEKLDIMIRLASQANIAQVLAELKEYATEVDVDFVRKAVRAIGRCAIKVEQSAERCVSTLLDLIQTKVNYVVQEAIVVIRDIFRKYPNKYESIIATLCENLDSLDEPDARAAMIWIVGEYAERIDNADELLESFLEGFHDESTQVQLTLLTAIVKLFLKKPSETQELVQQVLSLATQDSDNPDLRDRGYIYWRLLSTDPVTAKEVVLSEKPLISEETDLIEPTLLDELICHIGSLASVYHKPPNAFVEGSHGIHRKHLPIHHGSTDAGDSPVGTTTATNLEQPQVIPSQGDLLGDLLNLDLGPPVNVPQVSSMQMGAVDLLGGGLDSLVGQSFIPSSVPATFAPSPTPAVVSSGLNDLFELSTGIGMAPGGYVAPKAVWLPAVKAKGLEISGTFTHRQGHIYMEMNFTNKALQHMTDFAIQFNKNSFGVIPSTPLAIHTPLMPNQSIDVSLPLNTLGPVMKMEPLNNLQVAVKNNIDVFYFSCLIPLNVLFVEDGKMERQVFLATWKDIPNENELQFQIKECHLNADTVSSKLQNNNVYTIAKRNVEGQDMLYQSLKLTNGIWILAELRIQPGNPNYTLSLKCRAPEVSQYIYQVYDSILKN
A short description of experiment [12]: cytosolic pH regulators acting via V-ATPase – S. cerevisiae, pHLuorin, HTS validation (AID 504600).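 Note: plate controls were DMSO for no effect and reference compound for full effect.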 As to conditions: V-ATPase proton transport, at 10 µM, stronger effect = higher value.
In experiment [13] the test system is anti-desmoglein-3 scFv antibody binding to human DSG3. Briefly: blockers of pathogenic pemphigus antibody–desmoglein-3 binding – biochemical, validation compound set, bead-based, flow cytometry, pilot screen (AID 588368;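 active = binding below the plate cutoff, the plate median minus 3 SD, with a reading above zero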;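 note: signal is the median channel fluorescence of bead-bound GFP antibody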). The note with it: Protein G beads, DSG3-Fc, scFv-GFP binding, at 10 µM, stronger effect = lower value.
Experiment [14] can be described thus: Nile Red efflux blockade in pump-expressing yeast – validation compound set, multiplex, phenotypic, pilot screen (AID 588506;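 active = efflux inhibition above 0.42, the validation set average plus 4 SD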;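 note: Nile Red retained in cells so higher fluorescence means more efflux inhibition; 0 = negative control wells and 1 = enniatin B 25 µM full block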). The note with it: S. cerevisiae pump-expressing triplex, Nile Red efflux flow cytometry; at 10 µM; stronger effect = higher value; the pumps come from Candida albicans.
In experiment [15] the target is ATP-binding cassette sub-family B member 6 (Homo sapiens) (UniProt Q9NP58). Briefly: blockers of ABCB6-driven porphyrin uptake – K562-ABCB6 cells, flow cytometry, validation set, pilot screen (AID 588550;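 active = inhibition above the screen-wide mean plus 3 SD, about 51%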;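 note: 0% = DMSO wells and 100% = benzethonium chloride 70 µM positive control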). The note with it: K562-ABCB6 porphyrin accumulation, 1 h, at 10 µM, stronger effect = higher value.
Chain of ATP-binding cassette sub-family B member 6 (Homo sapiens) (Q9NP58 whole entry, looked up): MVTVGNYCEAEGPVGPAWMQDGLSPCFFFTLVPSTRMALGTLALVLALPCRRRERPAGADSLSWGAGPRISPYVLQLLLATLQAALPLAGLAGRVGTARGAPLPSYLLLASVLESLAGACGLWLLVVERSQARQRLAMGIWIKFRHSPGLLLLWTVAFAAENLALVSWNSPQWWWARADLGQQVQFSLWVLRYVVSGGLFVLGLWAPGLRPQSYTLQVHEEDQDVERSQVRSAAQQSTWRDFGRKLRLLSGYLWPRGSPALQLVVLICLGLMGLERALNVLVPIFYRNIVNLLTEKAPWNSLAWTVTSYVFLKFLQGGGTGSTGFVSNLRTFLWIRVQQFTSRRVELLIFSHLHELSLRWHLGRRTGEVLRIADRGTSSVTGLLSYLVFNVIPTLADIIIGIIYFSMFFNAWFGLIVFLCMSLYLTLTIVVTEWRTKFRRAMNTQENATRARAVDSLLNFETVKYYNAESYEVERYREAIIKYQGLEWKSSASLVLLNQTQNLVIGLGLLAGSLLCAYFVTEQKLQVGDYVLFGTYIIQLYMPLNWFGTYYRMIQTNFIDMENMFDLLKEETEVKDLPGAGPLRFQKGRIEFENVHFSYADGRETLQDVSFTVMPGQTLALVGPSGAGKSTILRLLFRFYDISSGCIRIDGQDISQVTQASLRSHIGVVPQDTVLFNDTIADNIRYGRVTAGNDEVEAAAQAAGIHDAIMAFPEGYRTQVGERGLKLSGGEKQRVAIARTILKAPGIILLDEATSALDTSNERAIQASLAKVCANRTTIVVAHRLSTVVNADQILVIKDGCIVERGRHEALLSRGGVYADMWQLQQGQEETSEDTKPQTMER
Experiment [16] in a line: AML differentiation inducers, ER-HoxA9 marrow cells – cell-based, GFP/MAC1 double positive, flow cytometry, validation set, primary screen (AID 588685;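 active = differentiation response of at least 50%, scaled between solvent and reference control, from cells with both markers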;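 note: compound exposure lasts four days before antibody staining and flow analysis; 0% = DMSO wells and 100% = 5 µM fulvestrant positive control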). The note with it: stronger effect = higher value, normalized: vehicle 0, fulvestrant 100.

Chain of Beta-adrenergic receptor kinase 1 (Homo sapiens) (P25098 whole entry, looked up): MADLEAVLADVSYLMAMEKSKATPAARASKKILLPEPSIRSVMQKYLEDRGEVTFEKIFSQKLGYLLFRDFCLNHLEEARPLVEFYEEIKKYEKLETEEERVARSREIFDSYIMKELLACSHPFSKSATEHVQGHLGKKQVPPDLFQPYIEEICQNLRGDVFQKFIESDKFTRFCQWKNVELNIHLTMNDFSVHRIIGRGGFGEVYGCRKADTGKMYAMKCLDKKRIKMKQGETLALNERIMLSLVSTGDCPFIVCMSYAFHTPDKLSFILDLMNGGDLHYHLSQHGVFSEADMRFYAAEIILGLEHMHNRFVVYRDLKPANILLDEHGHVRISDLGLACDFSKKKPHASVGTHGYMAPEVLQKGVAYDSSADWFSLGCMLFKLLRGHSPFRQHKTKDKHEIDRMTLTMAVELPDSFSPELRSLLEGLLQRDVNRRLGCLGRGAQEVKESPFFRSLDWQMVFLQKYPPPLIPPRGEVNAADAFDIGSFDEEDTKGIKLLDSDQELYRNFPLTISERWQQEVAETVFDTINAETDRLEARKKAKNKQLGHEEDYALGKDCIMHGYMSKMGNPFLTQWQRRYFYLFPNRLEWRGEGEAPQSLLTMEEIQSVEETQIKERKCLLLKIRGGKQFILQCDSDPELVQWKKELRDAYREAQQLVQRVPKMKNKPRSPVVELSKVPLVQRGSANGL

The term inhibition denotes the relative decrease from the control value, in per cent. In the case of `CCCN1CCC(NC(=O)Nc2ccc(Br)cc2)CC1`, in experiment [1], the percent of DMSO control GFP is 104% (inactive). Moreover, the figures for the GFP response vs DMSO in experiment [2] and in experiment [4] were 110% (inactive) and 92.7% (inactive), respectively. Moreover, the percent response of DMSO control in [3] was 102% (inactive). For the same compound, in experiment [5], the GFP response, % of DMSO was 102% (inactive). Besides, the double positive events in [6] was 63.2%. In addition, the vesicle binding response in experiment [6] is 96.6% (inactive). Besides, the figures for the inhibition in experiment [7], in experiment [11] and in experiment [15] were -0.45% (inactive), -13.3% (inactive) and 16% (inactive), respectively. In addition, in experiment [8], the superoxide response (% of plate) is 94.7% (inactive). Moreover, the aptamer binding inhibition in experiment [9] is -5% (inactive). Besides, the response was 1.9% (inactive) in experiment [10] and 1.92% (inactive) in [12]. In addition, the binding (% of control) in experiment [13] was 96.8% (inactive). In addition, in [14], the efflux inhibition (fraction of control) was -0.23 (inactive). Also, the differentiation response in experiment [16] was 13.9% (inactive).

`COc1ccc(C2C(C(=O)c3ccco3)=C(O)C(=O)N2CC2CCCO2)cc1` (stereo not drawn): in experiment [1], the percent of DMSO control GFP was 102% (inactive). The values for the GFP response vs DMSO in experiment [2] and in experiment [4] were 105% (inactive) and 99.3% (inactive), respectively. For the same compound, the percent response of DMSO control in experiment [3] was 104% (inactive). Moreover, the GFP response, % of DMSO in experiment [5] was 95.3% (inactive). In experiment [6], this compound yielded a double positive events of 62.9%. Moreover, in experiment [6], the vesicle binding response was 351% (inactive). Further, the figures for the inhibition in experiment [7], in experiment [11] and in experiment [15] were -7.72% (inactive), 25.3% (inactive) and 3% (inactive), respectively. Moreover, in [8], the superoxide response (% of plate) is 105% (inactive). For the same compound, in experiment [9], the aptamer binding inhibition was 3% (inactive). For the same compound, the results for the response in [10] and in experiment [12] were -3.98% (inactive) and -4.81% (inactive), respectively. Also, the binding (% of control) in experiment [13] was 98.9% (inactive). Further, the efflux inhibition (fraction of control) in experiment [14] was 0.05 (inactive). The differentiation response in [16] is -5.62% (inactive).

Take `CCN1C(=O)C(CC(=O)Nc2ccc(F)cc2)N(Cc2ccco2)C1=S` (stereo not drawn): the percent of DMSO control GFP in [1] is 99% (inactive). The GFP response vs DMSO is 102% (inactive) in [2] and 106% (inactive) in experiment [4]. Also, the percent response of DMSO control in [3] is 95.1% (inactive). The GFP response, % of DMSO in experiment [5] is 114% (inactive). This compound had a double positive events in experiment [6] of 62.4%. Also, in [6], the vesicle binding response was 194% (inactive). The inhibition in experiment [7] is 15.1% (inactive); in [11], -8.85% (inactive); in experiment [15], 7% (inactive). For the same compound, in [8], the superoxide response (% of plate) was 107% (inactive). For the same compound, the aptamer binding inhibition in experiment [9] was 5% (inactive). The response in [10] is -17.8% (inactive); in [12] it was 1.67% (inactive). The binding (% of control) in experiment [13] was 99.9% (inactive). Also, in experiment [14], the efflux inhibition (fraction of control) is -0.04 (inactive). In addition, the differentiation response in experiment [16] was 18.7% (inactive).

Consider `CCN(CC)C(=O)N1CCN(C)CC1`, for which the percent of DMSO control GFP in [1] was 101% (inactive). Moreover, the GFP response vs DMSO is 106% (inactive) in experiment [2] and 101% (inactive) in experiment [4]. Besides, the percent response of DMSO control in experiment [3] was 101% (inactive). In addition, in [5], the GFP response, % of DMSO is 108% (inactive). Moreover, the double positive events in experiment [6] was 63.6%. Besides, the vesicle binding response in experiment [6] is 158% (inactive). The inhibition is -3.77% (inactive) in [7], 7.6% (inactive) in [11] and 9% (inactive) in experiment [15]. For the same compound, the superoxide response (% of plate) in [8] is 104% (inactive). For the same compound, the aptamer binding inhibition in experiment [9] was -1% (inactive). In addition, the response in experiment [10] is -0.51% (inactive); in [12] it was 0.18% (inactive). In addition, in experiment [13], the binding (% of control) is 103% (inactive). Also, in experiment [14], the efflux inhibition (fraction of control) was 0.72 (active). In addition, the differentiation response in [16] is -13.3% (inactive).
